Screening data (PubChem BioAssay)
This is a sample that favours compounds with a hit; in the whole collection about 6.6% have one here.
BoNT A protease: BoNT/A light chain protease inhibitors, primary screen, biochemical, flow cytometry, MLPCN library | Botulinum neurotoxin type A light chain protease (Clostridium botulinum A str. ATCC 3502) | multiplex microsphere protease substrate cleavage | inhibition, % at 10 µM | 0.17% of 360,000 active | AID 588499, 2011
BoNT-F LC inh: BoNT/F light chain protease inhibitors, primary screen, biochemical, flow cytometry, MLPCN library | Botulinum neurotoxin type F light chain protease (Clostridium botulinum) | Multiplex microsphere protease cleavage assay | inhibition, % at 10 µM | 0.22% of 360,000 active | AID 588497, 2011; in the data active = inhibition above about 35%, passing the limit was not always enough; inconclusive = no clear call, values can overlap the other calls
Anthrax LF prot: Bacillus anthracis LF protease inhibitors, primary screen, biochemical, multiplex microsphere, MLPCN library | Lethal factor (Bacillus anthracis), P15917 | multiplex microsphere protease cleavage assay | inhibition, % at 10 µM | 0.12% of 360,000 active
Mtb FBA inh: Mtb FBA enzyme inhibitors, primary screen, biochemical, fluorescence, strain H37Rv; Fructose-bisphosphate aldolase (Mycobacterium tuberculosis (strain ATCC 25618 / H37Rv)), …; purified M. tuberculosis FBA, fluorescence read-out; inhibition, % at 1 µM; 2.3% of 360,000 active; AID 588726, 2011; in the data active = inhibition above about 27%
Target sequence (P9WQA3 whole entry, looked up): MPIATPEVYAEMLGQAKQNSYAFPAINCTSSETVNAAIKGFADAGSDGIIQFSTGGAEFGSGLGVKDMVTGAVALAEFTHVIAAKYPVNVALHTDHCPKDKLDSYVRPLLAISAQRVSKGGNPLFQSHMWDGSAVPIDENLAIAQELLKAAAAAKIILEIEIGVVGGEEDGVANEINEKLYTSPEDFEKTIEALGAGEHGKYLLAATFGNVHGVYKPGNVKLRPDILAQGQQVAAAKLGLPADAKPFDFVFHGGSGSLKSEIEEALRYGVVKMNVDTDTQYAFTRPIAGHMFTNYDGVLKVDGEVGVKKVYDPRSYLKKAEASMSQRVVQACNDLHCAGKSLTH
Bead autofluor: flagged as autofluorescent in microsphere protease counterscreen. 3.1% of 360,000 active. fluorescence intensity (no concentration beside the values). compound autofluorescence counterscreen, microsphere flow cytometry; hits give high values. AID 624483; in the data active = fluorescence intensity above about 16000; inconclusive = no clear call, values can overlap the other calls
GDH-TPI counter-1: GDH-TPI coupling enzyme inhibitors, primary screen, artefact control for M. tuberculosis FBA inhibitor project, biochemical, absorbance, full deck | GDH-TPI coupled enzyme counterscreen, NADH absorbance | 1.2% of 360,000 active | inhibition, % at 4.8 µM; in the data active = inhibition above about 30%
Mtb FBA inh conf: M. tuberculosis aldolase blockers, biochemical, fluorescence, strain H37Rv, confirmation; shares compounds with Mtb FBA inh; purified M. tuberculosis FBA, fluorescence read-out; inhibition, % at 1 µM; 78% of 5,600 active; AID 651616, 2012; in the data active = inhibition above about 27%
GDH-TPI counter-2: GDH-TPI coupling enzyme inhibitors, artefact control for M. tuberculosis FBA inhibitor project, biochemical, fluorescence, high throughput; GDH-TPI coupled enzyme counterscreen; 81% of 5,600 active; inhibition, % at 1 µM; shares compounds with Mtb FBA inh; AID 652141, 2013; in the data active = inhibition above about 10%
Hits are given with their value; 0 = inactive; ? = inconclusive; - = not tested or not shown; + = active, no number. Cut-off read from the data, not from the text of the source, unless noted: active = inhibition above about 30%; inconclusive = no clear call, values can overlap the other calls; inactive = below that.

SMILES	BoNT A protease	BoNT-F LC inh	Anthrax LF prot	Mtb FBA inh	Bead autofluor	GDH-TPI counter-1	Mtb FBA inh conf	GDH-TPI counter-2
Cc1ccc(-c2csc3nc4ccc(C(=O)NCCO)cc4c(=O)n23)cc1	0	0	0	31	0	0	+	+
COc1ccc2oc(=N)c(C(=O)Nc3ccc(F)cc3)cc2c1	0	?	0	0	0	0	-	-
COc1ccc(-c2nc(-c3ccccc3)c(-c3cccs3)[nH]2)cc1OC	0	0	0	49	0	0	0	0
O=C(COC(=O)CNC(=O)c1ccc(Cl)cc1Cl)NNC(=O)c1ccccc1F	0	0	0	0	0	0	-	-
Cc1cc(C)n2c(Br)c(CN3CCCC(C)C3)nc2n1 (centres undefined)	0	0	0	34.8	0	0	77.3	58.4
CCc1nnc(NC(=O)CSc2nc3c(cc2C#N)CCCC3)s1	0	0	0	0	0	0	-	-
C=CCn1c(-c2ccc(N)cc2)nc2ccccc21	0	0	0	92	0	0	0	0
CC(C)Oc1ccc(CNS(=O)(=O)c2csc(C(N)=O)c2)cc1	0	0	0	0	0	0	-	-
C=CCn1cc(-c2cccc(Cl)c2)cc(C#N)c1=O	0	0	0	27.8	0	0	69.1	48.4
COc1ccc2oc(=O)c(C(=O)NCc3ccc(F)cc3)cc2c1	0	0	0	54	0	0	90	70
O=C(Nc1nccs1)[C@@H]1CCCN1C(=O)c1cccs1	0	0	0	0	0	0	-	-
Cc1cccn2c(NCc3ccc4c(c3)OCO4)c(-c3ccc(O)cc3)nc12	0	0	0	53	0	0	182	112
O=C1[C@H]2[C@@H]3CCN1CCC[C@@H]2C=C[C@@H]3c1ccc(Br)cc1	0	0	0	-	0	-	-	-
CCC1(C)Cc2c(sc3[nH]c(=O)[nH]c(=O)c23)CS1 (centres undefined)	0	?	0	80	0	0	72	61
Cc1cccc(N2CCN(C(=O)C3CCCCC3)CC2)c1C	0	0	0	0	0	0	-	-
COc1ccc(-c2ccc(-c3nc4ccc(C)cn4c3NC3CCCCC3)cc2OC)cc1	0	0	0	54	0	0	+	185
CCc1cc(=O)oc2cc(OCC=C(C)C)ccc12	0	0	0	36	0	0	35	30
CCCCNc1c(-c2cccc(SC3CCCCC3)c2)nc2ccc(Cl)cn12	0	0	0	0	0	0	-	-
Cc1ccnc(N2C(=O)CSC2c2ccc(Cl)cc2)c1 (centres undefined)	0	0	0	0	0	0	-	-
CN(C(=O)COc1ccccc1)C1CCS(=O)(=O)C1 (centres undefined)	0	0	0	0	0	0	-	-
Cc1c(Br)ccc(NC(=O)c2ccccc2[N+](=O)[O-])c1C	0	0	0	0	0	0	-	-
Cc1ccccc1C(=O)NNC(=S)NC(=O)c1ccc(Cl)cc1Cl	0	0	0	0	0	0	-	-
Cc1cc(OCc2nn[nH]n2)c2c(C)c(Cc3ccccc3)c(=O)oc2c1	0	0	0	105	0	0	66	58
CC[C@H](C)Cc1cn([C@@H](CCCCNC(=O)OC(C)(C)C)C(=O)NCCCCCCCCCCC(=O)N2CCN(C(=O)OC(C)(C)C)CC2)nn1	0	0	0	106	0	0	66	48
Clc1ccc(-c2nnc(-c3ccco3)o2)cc1	0	0	0	71.9	0	0	+	+
COC(=O)c1ccc(/C=N/OCC(=O)NCc2ccc(F)cc2)cc1	0	0	0	0	0	0	-	-
Cc1ccc(-c2csc3nc4cc(C(=O)NC5CCC(O)CC5)ccc4c(=O)n23)cc1 (centres undefined)	0	0	0	30	0	0	0	0
O=C(Nc1cccc2ccccc12)N1CC=C(c2ccccc2)CC1	0	0	0	33	0	0	55	68
CCOC(=O)C1CCN(C(=O)Nc2ccc3nc(C)c(C)nc3c2)CC1	0	0	0	78	0	0	115	77
